In ChEMBL document CHEMBL2218924, “A broad activity screen in support of a chemogenomic map for kinase signalling research and drug discovery” (Biochem J, 2013):

Each compound was assayed against T1, Mitogen-activated protein kinase 12 (Homo sapiens) (UniProt P53778). Conditions: at 1 µM.
T1 sequence (whole entry): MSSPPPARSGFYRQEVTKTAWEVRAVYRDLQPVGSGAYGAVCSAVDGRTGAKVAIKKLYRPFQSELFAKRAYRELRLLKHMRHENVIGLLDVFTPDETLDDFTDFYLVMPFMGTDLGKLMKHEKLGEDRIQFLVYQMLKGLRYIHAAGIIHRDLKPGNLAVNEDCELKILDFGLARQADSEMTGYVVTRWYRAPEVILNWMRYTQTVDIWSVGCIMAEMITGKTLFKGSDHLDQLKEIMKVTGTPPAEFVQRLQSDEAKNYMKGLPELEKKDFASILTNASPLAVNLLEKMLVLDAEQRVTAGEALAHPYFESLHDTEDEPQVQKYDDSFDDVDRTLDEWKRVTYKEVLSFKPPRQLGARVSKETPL

SMILES	residual activity [%]
CC(C)(C)n1nc(Cc2cccc3ccccc23)c2c(N)ncnc21	100
Cc1nc(-c2ccccc2)c(-c2ccncc2)o1	106
O=C1NC(=O)/C(=C/c2ccc3c(c2)OC(F)(F)O3)S1	110
CC(C)n1cnc2c(NCc3ccccc3)nc(NCCCO)nc21	100
COc1cc2nccc(Oc3ccc(NC(=S)NC(=O)c4ccccc4C)cc3)c2cc1OC	99
Cc1cc(Nc2nc(-c3ccccc3)nc3ccccc23)n[nH]1	103
NCCNc1ncc(C(N)=O)c(Nc2cccc(C(F)(F)F)c2)n1	103
CC(=O)O/N=C1\C(=C2\C(=O)Nc3cc(Br)ccc32)Nc2ccccc21	94
Cc1cc2ncc(-c3ccccc3)nc2cc1C	100
c1ccc2c(-c3ccncc3)c[nH]c2c1	100
O=C1Nc2cc(Br)ccc2/C1=C1/Nc2ccccc2/C1=N\O	95
Cc1nc2cc3nc(-c4cccs4)cnc3cc2n1C	114

These compounds were tested against T1, Mitogen-activated protein kinase 12 (Homo sapiens). Conditions: at 10 µM.

SMILES	residual activity [%]
CC(C)(C)n1nc(Cc2cccc3ccccc23)c2c(N)ncnc21	98
Cc1nc(-c2ccccc2)c(-c2ccncc2)o1	103
O=C1NC(=O)/C(=C/c2ccc3c(c2)OC(F)(F)O3)S1	113
CC(C)n1cnc2c(NCc3ccccc3)nc(NCCCO)nc21	101
COc1ccc2c(c[n+](C)c3c4cc5c(cc4ccc23)OCO5)c1OC	94
Oc1cccc(-c2nc(N3CCOCC3)c3oc4ncccc4c3n2)c1	86
N#CC(C#N)=C(N)/C(C#N)=C/c1ccc(O)cc1	92
COc1cc2nccc(Oc3ccc(NC(=S)NC(=O)c4ccccc4C)cc3)c2cc1OC	94
Nc1nc(Nc2ccc(S(N)(=O)=O)cc2)nn1C(=O)c1c(F)cccc1F	67
NCCNc1ncc(C(N)=O)c(Nc2cccc(C(F)(F)F)c2)n1	106
CC(=O)O/N=C1\C(=C2\C(=O)Nc3cc(Br)ccc32)Nc2ccccc21	92
Cc1cc2ncc(-c3ccccc3)nc2cc1C	100
c1ccc2c(-c3ccncc3)c[nH]c2c1	94
O=C1Nc2cc(Br)ccc2/C1=C1/Nc2ccccc2/C1=N\O	94
Cc1nc2cc3nc(-c4cccs4)cnc3cc2n1C	100

What follows are compounds tested against T2, Serine/threonine-protein kinase Sgk1 (Homo sapiens) (UniProt O00141). Conditions: at 10 µM.
T2 sequence (whole entry): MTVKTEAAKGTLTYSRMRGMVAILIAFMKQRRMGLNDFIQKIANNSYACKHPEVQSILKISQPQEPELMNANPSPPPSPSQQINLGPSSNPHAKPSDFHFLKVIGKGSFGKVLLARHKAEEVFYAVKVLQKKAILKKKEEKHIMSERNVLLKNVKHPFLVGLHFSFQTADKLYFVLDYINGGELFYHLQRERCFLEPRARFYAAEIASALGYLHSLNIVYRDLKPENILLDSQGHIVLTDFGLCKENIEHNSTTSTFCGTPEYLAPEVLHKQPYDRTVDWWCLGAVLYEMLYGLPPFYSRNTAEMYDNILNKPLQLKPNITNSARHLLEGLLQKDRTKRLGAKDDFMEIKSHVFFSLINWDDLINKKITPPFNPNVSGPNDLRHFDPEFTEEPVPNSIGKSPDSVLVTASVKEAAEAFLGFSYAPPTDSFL

SMILES	residual activity [%]
COc1ccc2c(c[n+](C)c3c4cc5c(cc4ccc23)OCO5)c1OC	85
O=C1NC(=O)c2c1c1c3ccccc3n3c1c1c2c2ccccc2n1C1CCC3O1	43
c1cc(-c2cnn3cc(-c4ccc(OCCN5CCCCC5)cc4)cnc23)ccn1	66

These compounds were tested against T3, Serine/threonine-protein kinase Sgk2 (Homo sapiens) (UniProt Q9HBY8). Conditions: at 1 µM.
T3 sequence (whole entry): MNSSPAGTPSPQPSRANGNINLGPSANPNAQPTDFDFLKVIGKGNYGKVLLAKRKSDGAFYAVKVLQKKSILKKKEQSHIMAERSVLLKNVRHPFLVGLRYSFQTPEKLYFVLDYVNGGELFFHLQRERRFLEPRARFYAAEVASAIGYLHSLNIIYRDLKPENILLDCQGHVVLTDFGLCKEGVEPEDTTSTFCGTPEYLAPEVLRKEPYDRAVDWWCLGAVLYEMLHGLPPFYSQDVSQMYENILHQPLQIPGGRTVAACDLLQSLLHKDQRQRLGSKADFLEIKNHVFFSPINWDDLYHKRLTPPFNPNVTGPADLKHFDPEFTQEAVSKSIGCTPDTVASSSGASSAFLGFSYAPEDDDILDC

SMILES	residual activity [%]
COc1ccc2c(c[n+](C)c3c4cc5c(cc4ccc23)OCO5)c1OC	130
O=C1NC(=O)c2c1c1c3ccccc3n3c1c1c2c2ccccc2n1C1CCC3O1	77
c1cc(-c2cnn3cc(-c4ccc(OCCN5CCCCC5)cc4)cnc23)ccn1	81

Each compound was assayed against T3, Serine/threonine-protein kinase Sgk2 (Homo sapiens). Conditions: at 10 µM.

SMILES	residual activity [%]
COc1ccc2c(c[n+](C)c3c4cc5c(cc4ccc23)OCO5)c1OC	65
O=C1NC(=O)c2c1c1c3ccccc3n3c1c1c2c2ccccc2n1C1CCC3O1	61
COc1ccc2c(c1)/C(=C/c1cnc[nH]1)C(=O)N2	32
c1cc(-c2cnn3cc(-c4ccc(OCCN5CCCCC5)cc4)cnc23)ccn1	48

What follows are compounds tested against T4, Serine/threonine-protein kinase Sgk3 (Homo sapiens) (UniProt Q96BR1). Conditions: at 1 µM.
T4 sequence (whole entry): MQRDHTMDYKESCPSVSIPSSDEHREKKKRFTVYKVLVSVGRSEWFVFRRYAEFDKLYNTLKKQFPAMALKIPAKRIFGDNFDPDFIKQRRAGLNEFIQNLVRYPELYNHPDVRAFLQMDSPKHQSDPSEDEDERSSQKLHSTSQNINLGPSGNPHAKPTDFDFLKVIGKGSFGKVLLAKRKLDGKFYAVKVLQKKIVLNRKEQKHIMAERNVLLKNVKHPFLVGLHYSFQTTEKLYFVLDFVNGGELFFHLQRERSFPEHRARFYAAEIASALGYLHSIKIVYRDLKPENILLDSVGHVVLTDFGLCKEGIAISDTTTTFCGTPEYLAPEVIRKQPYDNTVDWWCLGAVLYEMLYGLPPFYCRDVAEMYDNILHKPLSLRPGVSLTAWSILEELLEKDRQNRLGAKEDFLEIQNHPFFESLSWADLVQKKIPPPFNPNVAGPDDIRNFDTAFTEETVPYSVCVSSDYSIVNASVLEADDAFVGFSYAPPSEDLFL

SMILES	residual activity [%]
CCN(CC)CCNC(=O)c1c(C)[nH]c(/C=C2\C(=O)Nc3ccc(Cl)cc32)c1C	115
CC(C)(C)n1nc(Cc2cccc3ccccc23)c2c(N)ncnc21	106
CCCCc1c(-c2ccc(O)cc2)[nH]c2nccnc12	98
Cc1nc(-c2ccccc2)c(-c2ccncc2)o1	108
COc1cc2ncnc(Nc3ccc(NC(=O)c4ccccc4)cc3)c2cc1OC	96
O=C1NC(=O)/C(=C/c2ccc3c(c2)OC(F)(F)O3)S1	109
O=C(Nc1nc2ccccc2n1CCN1CCOCC1)c1cccc([N+](=O)[O-])c1	108
CC(C)[C@H](CO)Nc1nc(Nc2cc(N)cc(Cl)c2)c2ncn(C(C)C)c2n1	98
CC(C)n1cnc2c(NCc3ccccc3)nc(NCCCO)nc21	89
O=C1Cc2c([nH]c3ccc(Br)cc23)-c2ccccc2N1	91
c1ccc(-c2n[nH]c3c2oc2ccccc23)cc1	94
O=C1NC(=O)c2c1c1c3ccccc3n3c1c1c2c2ccccc2n1C1CCC3O1	98
CCN1/C(=C/C(C)=O)Sc2ccc(OC)cc21	100
COc1cc2nccc(Oc3ccc(NC(=S)NC(=O)c4ccccc4C)cc3)c2cc1OC	97
Cc1cncc2cccc(S(=O)(=O)N3CCCN(C(=O)CN)C[C@H]3C)c12	93
Cc1cc(Nc2nc(-c3ccccc3)nc3ccccc23)n[nH]1	107
Nc1nc(Nc2ccc(S(N)(=O)=O)cc2)nn1C(=O)c1c(F)cccc1F	106
NCCNc1ncc(C(N)=O)c(Nc2cccc(C(F)(F)F)c2)n1	82
CC(=O)O/N=C1\C(=C2\C(=O)Nc3cc(Br)ccc32)Nc2ccccc21	114
Cc1cc2ncc(-c3ccccc3)nc2cc1C	108
COc1ccc2c(c1)/C(=C/c1cnc[nH]1)C(=O)N2	100
c1ccc2c(-c3ccncc3)c[nH]c2c1	101
O=C1Nc2cc(Br)ccc2/C1=C1/Nc2ccccc2/C1=N\O	86
O=C1Nc2ccc(Cl)cc2/C1=C/c1cc(Cl)c(O)c(Cl)c1	95
O=C(c1cc2cc(O)ccc2[nH]1)c1cc2cc(O)ccc2[nH]1	81
Cc1nc2cc3nc(-c4cccs4)cnc3cc2n1C	94
Nc1ncnc2c1cnn2-c1ccccc1	94
